PubChem BioAssay (NCATS)
Inconclusive results are not listed. Where a call stands in place of a potency, no number is given. Active and inactive are the calls of the source. The call rests on the fitted dose curve; in most records, active means well fitted curve in the direction sought with a large enough effect; inconclusive means small, poorly fitted or top-dose-only effect, or another doubt; inactive means no such curve, though single readings can be large; an effect the other way counts as inactive or inconclusive.

System: Zika virus NS2B-NS3 protease
Assay: Primary screen GU AMC qHTS for Zika virus inhibitors (AID 1347154); further: nearly all actives have a fitted effect of over 70% in size
Conditions: Zika NS2B-NS3 unlinked protease, AMC fluorogenic substrate; series mostly up to 54.1 µM
Procedure, shortened: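 Unlinked Zika NS2B hydrophilic domain–NS3 protease complex at 25 nM in 10 mM Tris-HCl pH 8.0, 0.01% Tween 20, with an AMC peptide substrate. Fluorescence change (340/450 nm) over 15 min at room temperature, normalized to controls, fitted to 4-parameter Hill.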

Compound	Potency
O=C(c1ccc(C(=O)N2CCC(N3CCCC3)CC2)c(Nc2ccccc2)c1)N1CCC(N2CCCC2)CC1	inactive
CN1c2ccccc2C(=O)N2CCc3c([nH]c4ccccc34)C21 (stereo not drawn)	inactive
COc1cc2ncnc(Nc3cc(Br)c(O)c(Br)c3)c2cc1OC	inactive
O=c1[nH]nc(OCCCc2ccc(Cl)cc2)c(NCc2cccnc2)c1Br	inactive
N#Cc1ccc(Oc2ccc3c(c2)COB3O)cc1	inactive
CC[C@H](CC#N)OC(=O)N[C@@H](C)c1cccc(NC(=O)Nc2ccc(-c3cnco3)c(OC)c2)c1	inactive

System: not listed separately
Assay: Confirmatory screen GU Rhodamine qHTS for Zika virus inhibitors qHTS (AID 1347157); further: potency means the concentration at half of the fitted maximal effect; nearly all actives have a fitted effect of over 70% in size
Conditions: purified enzyme assay, Rhodamine110 substrate fluorescence, 15 min; series mostly up to 114 µM
Procedure, shortened: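 Compounds, tested up to 114 microM, were incubated for 15 minutes with 25 nM unlinked NS2B-NS3 protease at pH 8.0. Cleavage of 1.5 microM Rhodamine110 substrate was then followed by fluorescence for 15 minutes.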

Compound	Potency
Cn1c(=O)c(-c2c(Cl)cccc2Cl)cc2cnc(Nc3cccc(C(=O)O)c3)nc21	11.1 µM (active)
Cc1nc(C(=O)NCC(=O)O)c(O)c2ccc(Oc3ccccc3)cc12	44.1 µM (active)
O=S(=O)(O)c1ccc2cc(N=Nc3cc(S(=O)(=O)O)c4cccnc4c3O)ccc2c1	1.39 µM (active)

System: Zika virus NS2B-NS3 protease (unlinked complex)
Assay: Primary screen GU Rhodamine qHTS for Zika virus inhibitors: Unlinked NS2B-NS3 protease assay (AID 1347159); further: nearly all actives have a fitted effect of over 60% in size; further: potency means the concentration at half of the fitted maximal effect
Conditions: Recombinant ZIKV NS2B-NS3 protease, Rhodamine110 substrate fluorescence; series mostly up to 107 µM
Procedure, shortened: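 Enzyme 25 nM in Tris-HCl pH 8.0 + 0.01% Tween 20; compounds up to 114 microM, 15 min RT dark; + Rhod110 substrate 1.5 microM; read t0 and 15 min; delta fluorescence → % inhibition → 4-parameter Hill fit.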

Compound	Potency
Cc1c(C(=O)Nc2ccc(N3C[C@@H](C)O[C@@H](C)C3)nc2)cccc1-c1ccc(OC(F)(F)F)cc1	inactive
COc1ccc(-c2cc3nccn3c(Nc3ncccc3C(N)=O)n2)cc1OC	inactive
COc1ccc(-c2nc3ccc(C4=NNC(=O)CC4C)cc3[nH]2)cc1 (stereo not drawn)	inactive
Cc1cc(-c2ncc(CC(=O)Nc3ccc(-c4cnccn4)cn3)cc2C)ccn1	inactive
COc1ccc(Cn2ccc3ccc(C(=O)NO)cc32)cc1	inactive
CNC1CCC(N(Cc2cccc(-c3ccncc3)c2)C(=O)c2sc3ccccc3c2Cl)CC1 (stereo not drawn)	inactive
O=C1NC(=O)C(c2cnc3ccccn23)=C1c1cn2c3c(cccc13)CN(C(=O)N1CCOCC1)CC2	inactive
CNc1nc(Nc2ccc(C(=O)N3CCOCC3)cc2OC)ncc1Cl	inactive
Cn1c(=O)c(-c2c(Cl)cccc2Cl)cc2cnc(Nc3cccc(C(=O)O)c3)nc21	7.94 µM (active)
C[C@H](c1ccc(F)cc1CCCC(=O)O)N(c1cc(F)ccc1F)S(=O)(=O)c1ccc(Cl)cc1	14.1 µM (active)
NC(=O)c1noc([C@H](CCCC2CCCCC2)CC(=O)NO)n1	inactive
COc1nccc(-c2c(-c3ccc(F)cc3)ncn2C2CCNCC2)n1	inactive
NS(=O)(=O)c1cc(Cl)c(Cl)c(S(N)(=O)=O)c1	inactive
C[C@@H]1CCO[C@H]2Cn3cc(C(=O)NCc4ccc(F)cc4F)c(=O)c(O)c3C(=O)N12	inactive
c1ccc(CNc2nc(N3CCOc4ccccc43)nc3c2CCCC3)cc1	inactive
Cc1cc(C(C)Nc2ccccc2)c2nc(N3CCOCC3)cc(=O)n2c1 (stereo not drawn)	inactive
Cc1nc(C(=O)NCC(=O)O)c(O)c2ccc(Oc3ccccc3)cc12	22.4 µM (active)
Cc1csc(-c2nnc(Nc3ccc(Oc4ncccc4-c4ccnc(N)n4)cc3)c3ccccc23)c1	inactive
CC(C)(C)c1nc(-c2cccc(NS(=O)(=O)c3c(F)cccc3F)c2F)c(-c2ccnc(N)n2)s1	14.1 µM (active)
CN(C)c1ccc(-c2nc3ncc(Cl)c(N4CCN(CC(=O)Nc5nccs5)CC4)c3[nH]2)cc1	17.8 µM (active)
CNC(=O)c1ccc2c(C(=Nc3cccc(CN(C)C)c3)c3ccccc3)c(O)[nH]c2c1	inactive
CC(C)CNc1ccnc(NCc2csc(-c3ccccc3)n2)n1	inactive
CC(C)(OCc1nn(Cc2ccccc2)c2ccccc12)C(=O)O	inactive
CN1CCN(c2cccc(Nc3nc4c(-c5ccc(S(C)(=O)=O)cc5)cccn4n3)c2)CC1	inactive
O[C@@H](COc1cccc2ncccc12)CN1CCN(C2c3ccccc3[C@@H]3[C@H](c4ccccc42)C3(F)F)CC1 (stereo partly drawn)	inactive
O=S(=O)(O)c1ccc2cc(N=Nc3cc(S(=O)(=O)O)c4cccnc4c3O)ccc2c1	0.794 µM (active)

System: Zika virus NS2B-NS3 protease (linked construct)
Assay: Primary screen NINDS Rhodamine qHTS for Zika virus inhibitors (AID 1347160); further: nearly all actives have a fitted effect of over 55% in size; further: potency means the concentration at half of the fitted maximal effect
Conditions: purified NS2B-NS3 protease, Rhodamine110 substrate fluorescence; series mostly up to 57.1 µM
Procedure, shortened: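 Enzyme (25 nM, linked NS2B-NS3) was preincubated 15 min with compound in 10 mM Tris-HCl pH 8.0, 0.01% Tween 20. Rhodamine110 substrate (1.5 microM) was then added and fluorescence read at start and after 15 min.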

Compound	Potency
Cc1c(C(=O)Nc2ccc(N3C[C@@H](C)O[C@@H](C)C3)nc2)cccc1-c1ccc(OC(F)(F)F)cc1	inactive
COc1ccc(-c2cc3nccn3c(Nc3ncccc3C(N)=O)n2)cc1OC	inactive
CN(C)CCCNC(=O)c1ccc(-c2cc(O)c3ncccc3c2)cc1	inactive
O=C(c1ccc(C(=O)N2CCC(N3CCCC3)CC2)c(Nc2ccccc2)c1)N1CCC(N2CCCC2)CC1	inactive
COc1ccc(-c2nc3ccc(C4=NNC(=O)CC4C)cc3[nH]2)cc1 (stereo not drawn)	inactive
Cc1cc(-c2ncc(CC(=O)Nc3ccc(-c4cnccn4)cn3)cc2C)ccn1	inactive
COc1ccc(Cn2ccc3ccc(C(=O)NO)cc32)cc1	inactive
CNC1CCC(N(Cc2cccc(-c3ccncc3)c2)C(=O)c2sc3ccccc3c2Cl)CC1 (stereo not drawn)	inactive
O=C1NC(=O)C(c2cnc3ccccn23)=C1c1cn2c3c(cccc13)CN(C(=O)N1CCOCC1)CC2	inactive
CNc1nc(Nc2ccc(C(=O)N3CCOCC3)cc2OC)ncc1Cl	inactive
Cn1c(=O)c(-c2c(Cl)cccc2Cl)cc2cnc(Nc3cccc(C(=O)O)c3)nc21	inactive
C[C@H](c1ccc(F)cc1CCCC(=O)O)N(c1cc(F)ccc1F)S(=O)(=O)c1ccc(Cl)cc1	14.1 µM (active)
NC(=O)c1noc([C@H](CCCC2CCCCC2)CC(=O)NO)n1	inactive
COc1nccc(-c2c(-c3ccc(F)cc3)ncn2C2CCNCC2)n1	inactive
NS(=O)(=O)c1cc(Cl)c(Cl)c(S(N)(=O)=O)c1	inactive
CN1c2ccccc2C(=O)N2CCc3c([nH]c4ccccc34)C21 (stereo not drawn)	inactive
C[C@@H]1CCO[C@H]2Cn3cc(C(=O)NCc4ccc(F)cc4F)c(=O)c(O)c3C(=O)N12	inactive

Compound	Potency
c1ccc(CNc2nc(N3CCOc4ccccc43)nc3c2CCCC3)cc1	inactive
Cc1cc(C(C)Nc2ccccc2)c2nc(N3CCOCC3)cc(=O)n2c1 (stereo not drawn)	inactive
COc1cc2ncnc(Nc3cc(Br)c(O)c(Br)c3)c2cc1OC	inactive
CNC(=O)c1cc(Oc2ccc(NC(=O)Nc3ccc(Cl)c(C(F)(F)F)c3)c(F)c2)ccn1	inactive
Cc1nc(C(=O)NCC(=O)O)c(O)c2ccc(Oc3ccccc3)cc12	inactive
O=c1[nH]nc(OCCCc2ccc(Cl)cc2)c(NCc2cccnc2)c1Br	inactive
Cc1csc(-c2nnc(Nc3ccc(Oc4ncccc4-c4ccnc(N)n4)cc3)c3ccccc23)c1	inactive
N#Cc1ccc(Oc2ccc3c(c2)COB3O)cc1	inactive
CNC(=O)c1ccc2c(C(=Nc3cccc(CN(C)C)c3)c3ccccc3)c(O)[nH]c2c1	inactive
CC(C)CNc1ccnc(NCc2csc(-c3ccccc3)n2)n1	inactive
CC[C@H](CC#N)OC(=O)N[C@@H](C)c1cccc(NC(=O)Nc2ccc(-c3cnco3)c(OC)c2)c1	inactive
CC(C)(OCc1nn(Cc2ccccc2)c2ccccc12)C(=O)O	inactive
NS(=O)(=O)c1ccc(Nc2nc(OCC3CCCCC3)c3[nH]cnc3n2)cc1	inactive
CN1CCN(c2cccc(Nc3nc4c(-c5ccc(S(C)(=O)=O)cc5)cccn4n3)c2)CC1	inactive
O[C@@H](COc1cccc2ncccc12)CN1CCN(C2c3ccccc3[C@@H]3[C@H](c4ccccc42)C3(F)F)CC1 (stereo partly drawn)	inactive
O=S(=O)(O)c1ccc2cc(N=Nc3cc(S(=O)(=O)O)c4cccnc4c3O)ccc2c1	1.26 µM (active)
